Reference: PubChem BioAssay AID743279 (National Center for Advancing Translational Sciences (NCATS), 2014)
The campaign covered roughly 360,000 compounds. About 17,000 (4.7%) were called active. Not shown: some 5% with an inconclusive outcome. No stated cut-off is given here; in the data, active means activity change below about -50%; inconclusive means mostly about -30% to -49%; inactive means weaker than that. What follows is part of a selection rich in actives, with near analogues and random picks from the rest.

Assay: qHTS for Inhibitors of Inflammasome Signaling: IL-1-beta AlphaLISA Primary Screen
Settings: THP-1 LPS/ATP IL-1B secretion, 16 h; at 57.5 µM, stronger effect = lower value
How it was run: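 Secreted IL-1B measured by AlphaLISA bead assay after 16 h compound exposure of THP-1 cells; compounds (final up to 57.5 uM) added 1 h before LPS (250 ng/mL) and ATP (1.25 mM) stimulation; lower signal means less secretion.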
On the % scale 0 is the no-effect control and ±100 the full control effect.

Activity change, active:
NC(=O)COC(=O)/C=C/c1ccc2ccccc2n1 -101%
COc1ccc(CC(N)c2csc(NC(=O)NC(c3ccccc3)c3ccccc3)n2)cc1 (centres undefined) -61.5%
CC(OC(=O)CNC(=O)c1ccc(Cl)c([N+](=O)[O-])c1)C(=O)NCc1ccco1 (centres undefined) -52.2%
Cc1ccc(N=C2NC(=O)/C(=C/C=C/c3ccco3)S2)cc1C -91.3%
CCN(CC)C(=O)c1sc2nc(-c3ccccc3)ccc2c1N -57.4%
O=C(NC1CCCCC1)c1ccc(-c2ccc(Cl)cc2)o1 -76.5%
CC(NC(=O)COc1ccccc1)C(=O)NC1=NCCS1 (centres undefined) -56.1%
CCN1/C(=C\c2ccc3ccccc3[n+]2CC)Sc2cc(C)ccc21 -99.7%
CCc1c(C)sc(NC(=O)c2cccs2)c1C(N)=O -92.1%
OC(CNCc1ccc(Cl)c(Cl)c1)c1ccccc1 (centres undefined) -69.4%
CCN(C(=O)CSc1ncnc2c1cnn2-c1ccccc1)C1CCS(=O)(=O)C1 (centres undefined) -60.6%
Cc1ccc(-c2noc(CSc3nnnn3-c3ccccc3)n2)cc1 -64.8%
CSc1ccccc1NC(=O)CN(C)CC(=O)Nc1cccc(Br)c1 -74.1%
COc1ccc2oc(=O)cc(-c3cc4ccccc4o3)c2c1 -52.1%
c1ccc2c(c1)nnn2-c1ccncc1 -56.6%

Activity change, inactive:
Cc1ccccc1-c1cc(C(=O)NCC2CC2)n(CC2CC(c3cccnc3)=NO2)n1 (centres undefined) -18.9%
O=C(/C=C/[C@H]1O[C@@H](n2ccc(=O)[nH]c2=O)[C@H](O)[C@@H]1O)NCc1ccccn1 21.7%
O=C(Cc1ccc(S(=O)(=O)N2CCOCC2)s1)NCCOc1ccccc1F 6.24%
COC(=O)CC(CC(=O)OC)n1cccc1 4.98%
CCC(C)NCCOCCOc1ccc(Br)cc1C (centres undefined) -17.9%
COc1cc(OC)cc(C(=O)NCCSCc2ccc(Cl)cc2)c1 0.652%
c1ccc(-n2nnnc2-c2cccnc2)cc1 -6.19%
CCCCn1c(N)c(N(CC(C)C)C(=O)c2cnc(C)cn2)c(=O)[nH]c1=O -2.8%
N#CCc1c[nH]c2ccc([N+](=O)[O-])cc12 -1.78%
O=C(Nc1cc2c3c(c1)CC(=O)N3CCC2)c1ccccc1F 4.9%
COc1cc(C(=O)NCC2(c3ccccc3)CCCC2)ccc1OC(C)C -0.814%
Cc1ccc(NC(=O)CCCNC(=O)c2ccc(Cl)cc2)cc1S(=O)(=O)N1CCCCC1 -6.38%
O=C1c2ccccc2C(=O)C1C(=O)C1CC1 8.56%
COc1ccccc1NC(=O)Nc1nnc(Cc2ccc(F)cc2)s1 28.6%
COc1ccc([C@H]2C[C@@H](n3cc(COC(=O)c4ccccc4)nn3)[C@H](O)CN2C(=O)c2cccs2)cc1 3.71%
COc1cccc(NC(=O)C2(C)CCN2C(=O)CCC2CCCC2)c1 (centres undefined) 12.2%
CCOC(=O)c1c(-c2ccccc2)oc2cc(Br)c(O)cc12 0%
CN(C(=O)COC(=O)c1cc(=O)[nH]c2ccccc12)C1CCCCC1 0%
COC(=O)C[C@@H]1C=C[C@@H](NC(=O)c2cccnc2)[C@@H](CO)O1 2.57%
CCCCN1C[C@H](c2ccc(Br)cc2)[C@@H](CC(=O)Nc2ccc(Br)cc2)C1=O -5.58%
Cc1ccc(NC(=O)O/N=C/c2cccc([N+](=O)[O-])c2)cc1 -1.61%
COc1ccc(Cn2c(=S)[nH]c3cc(C(=O)N4CCCCC4)ccc3c2=O)cc1 11.3%
COc1cccc(OC)c1C(=O)Nc1ccc2c(c1)n(C)c(=O)n2C 0%
O=C(NCc1ccco1)c1ccc([N+](=O)[O-])cc1Cl 15.3%
CCCNC(=O)C1(C)CCN1C(=O)C1(c2ccccc2)CC1 (centres undefined) 0%
COc1ccc(Cl)cc1C(=O)NNC(=O)c1nc2nc(C)cc(C)n2n1 27%
CC(C)(CCl)C(=O)Nc1ccc(Sc2ccc(F)cc2)cc1 -12.9%
Cc1ccc2c(C)c(C(=O)N(C)Cc3ccncn3)oc2c1C 13.6%
COc1ccc(C(O)c2nc(-c3ccc(OC)nc3)cs2)cc1 (centres undefined) 36.7%
O=S(=O)(NCCCN1CCOCC1)c1ccc(F)c(Cl)c1 -0.644%
COc1ccc(Cl)cc1NC(=O)NCC1CCN(Cc2ccccc2F)CC1 -22.8%
Cc1cccc(NC(=S)Nc2ccc3cn[nH]c3c2)c1 -16.5%
COc1cc(C(=S)NC2CCCCC2)ccc1O 5.59%
Cc1ccc(-n2c(SCC(=O)N3CCC(C(=O)O)CC3)nc3ccccc3c2=O)cc1C 6.5%
CC1CCN(S(=O)(=O)c2ccc3c(c2)n(C)c(=O)n3C)CC1 -8.4%
Cc1noc(C)c1S(=O)(=O)N(C)C[C@H]1Oc2c(NC(=O)Nc3ccc4c(c3)OCO4)cccc2C(=O)N([C@H](C)CO)C[C@@H]1C 5.23%
COc1ccc(OC)c(/C=C/C(=O)OCC(=O)Nc2ccc3c(c2)OCCO3)c1 37.8%
O=C(/C=C/NNC(=O)c1cccc(Br)c1)c1ccccc1 -15.9%
COc1ccc(S(=O)(=O)N(C)C[C@@H]2Oc3ccc(NS(=O)(=O)c4cn(C)cn4)cc3C(=O)N([C@@H](C)CO)C[C@@H]2C)cc1 -3.54%
CCOc1ccc(NC(=O)c2ccccc2NS(C)(=O)=O)cc1 -7.57%
CCC(CO)Oc1cc(NC(=O)c2ccc(Cl)cc2)c2ncn(C(C)C)c2c1 (centres undefined) -3.64%
CCCCCCN1C[C@@H](O)[C@H](n2cc(COC(=O)c3ccccc3)nn2)C[C@@H]1c1ccc(Cl)cc1 6.67%
CCC(=O)NCc1cc(-c2nn(C)c(=O)c3ccccc23)ccc1OC -12.6%
CCNC(=O)C1(C)CCN(C(=O)c2ccccc2)C1 (centres undefined) 26.9%
NS(=O)(=O)c1ccc(CNC(=O)c2cnccn2)cc1 2.67%
CCc1nc2ccc(C(=O)N(C)Cc3ccco3)cn2c1N(C)C(=O)Cc1ccccc1 -0.908%
O=C(c1cccs1)N1C[C@H](n2cc(C3CC3)nn2)[C@@H](O)C[C@@H]1c1ccccc1 0.261%
COc1ccc(OC)c(C(O)c2ncc(-c3cccc(C(F)(F)F)c3)[nH]2)c1 (centres undefined) 0%
O=C(CCc1ccccc1)Nc1ccc(NC(=O)C2CCCCC2)nc1 -9.78%
